The values below come from PubChem BioAssay.

Activity calls are given as the source filed them.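 How the source made its calls, unless noted: active means visually confirmed hit in the image check and inhibition above 20%; inconclusive means visually confirmed hit but inhibition not above 20%; inactive means no visual hit in the image check.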

A short description of experiment [1]: inhibitors of TNFa-induced NFkB p65 translocation, primary screen, imaging, HUVEC, MLSMR starter and 10KST1 sets (AID 438;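 active means inhibition above 20% together with a positive visual image hit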;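 further: compound added about 3h40 before a 20 min TNFalpha stimulation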;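 on inhibition: signal is the nuclear over cytoplasmic p65 intensity ratio per well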). The following applies: HUVEC TNFa-induced p65 nuclear translocation; cell count: measured here: nuclei count (cytotoxicity indicator), at 2.08 µM; inhibition: at 2 µM, stronger effect = higher value, 0% TNFa-plus-vehicle, 100% no-TNFa wells.
Experiment [2] in a line: inhibitors of mutant huntingtin aggregation, primary screen, imaging, exon1htt(103Q)mCFP cells, high-content imaging (AID 483;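 active means visual image review flags a hit and inhibition of aggregation exceeds 20%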;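 further: compound exposure lasted 3 days before fixation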;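 on nuclei count: percent of the per-plate median nuclei count of sample wells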). The following applies: exon1htt(103Q)mCFP cell line, aggregate imaging, at 2 µM; inhibition of aggregation: stronger effect = higher value; nuclei count: measured here: cell count, toxicity.
Experiment [3] can be described thus: inhibitors of E-selectin induction by TNFa, primary screen, imaging, HUVEC, immunofluorescence, MLSMR starter and 10KST1 sets (AID 487).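 On inhibition: signal is fraction of cell area covered by stained E-selectin grains.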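 On nuclei count: 100% = median nuclei count of all wells on the same plate.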 The following applies: HUVEC TNFalpha-induced E-selectin immunofluorescence imaging, at 2 µM; inhibition: stronger effect = higher value; nuclei count: measured here: cell number, toxicity.
In experiment [4] the target is Voltage-gated potassium channel subunit beta-2 (Rattus norvegicus) (UniProt P62483). As to the kind of experiment: KvBeta enzyme negative modulators, primary screen, biochemical, NADPH fluorescence (AID 622;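 active means fluorescence slope higher than the sample average by over 3 SD, cut at about -0.22 in these data, passing the limit was not always enough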;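 further: slope of raw intensity against log time taken from 70 to 1610 s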). The following applies: recombinant KvBeta, 4-cyanobenzaldehyde reduction, at 10 µM, stronger effect = higher value.
For experiment [5] the target is unchanged. As to the kind of experiment: KvBeta positive modulators, primary screen, biochemical, NADPH fluorescence (AID 623;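 active means NADPH fluorescence slope more negative than the mean of all samples by about 3 SD, 99.7% confidence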;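 further: fluorescence intensity change per second fitted from 20 to 320 s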). The following applies: Recombinant KvBeta, NADPH fluorescence decrease slope, 10 min; at 10 µM; stronger effect = lower value.
Experiment [6] has as its target Alpha-2C adrenergic receptor (Homo sapiens) (UniProt P18825). As to the kind of experiment: modulators of alpha2C/GIRK thallium flux, primary screen, cell-based, HEK293 alpha2C/GIRK1/2 (AID 624;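 active means fluorescence slope after compound addition differing from the mean of all screened samples at 99.7% confidence, in either direction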;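 further: slope of fluorescence ratio to pre-addition baseline per second over 15 to 24 s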). The following applies: thallium flux BTC fluorescence, at 10 µM, actives lie on both sides.
Experiment [7] is described as follows: inhibitors of Sendai virus-induced IRF3 signaling, primary screen, TLR/RLR signaling modifier project, cell-based, Sendai virus stimulus, luciferase, 10K MLSCN set (AID 602276;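 active means inhibition at or above 50% at 10 µM; inactive means inhibition below 50%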;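 further: firefly luciferase from ISG56 promoter only with Renilla not read in this screen; 0% = Sendai virus plus DMSO and 100% = medium plus DMSO without virus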). The following applies: HEK293 RL24 IRF3 luciferase reporter, at 10 µM, stronger effect = higher value.
A short description of experiment [8]: inhibitors of poly I:C-induced TLR3 signaling, primary screen, cell-based, poly I:C stimulus, luciferase, 10K MLSCN set (AID 602277;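 active means inhibition of the reporter signal at or above 50%; inactive means inhibition below 50%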). The following applies: HEK293-TLR3 RL24 IRF3 luciferase reporter, at 10 µM, stronger effect = higher value. For orientation: Reporter assays use an easily measured gene product as a stand-in for the process of interest.

Voltage-gated potassium channel subunit beta-2 (Rattus norvegicus), sequence (P62483 whole entry, looked up): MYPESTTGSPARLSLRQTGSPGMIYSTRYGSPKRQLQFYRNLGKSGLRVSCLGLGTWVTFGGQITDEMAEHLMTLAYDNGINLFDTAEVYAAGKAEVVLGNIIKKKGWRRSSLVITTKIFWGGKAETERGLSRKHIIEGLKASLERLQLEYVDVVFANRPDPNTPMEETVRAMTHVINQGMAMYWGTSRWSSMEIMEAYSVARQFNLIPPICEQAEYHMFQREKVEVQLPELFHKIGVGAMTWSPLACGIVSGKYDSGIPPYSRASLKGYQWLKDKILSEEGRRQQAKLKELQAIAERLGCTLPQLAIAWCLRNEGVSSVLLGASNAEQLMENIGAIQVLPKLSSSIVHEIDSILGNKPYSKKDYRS
Alpha-2C adrenergic receptor (Homo sapiens), sequence (P18825 whole entry, looked up): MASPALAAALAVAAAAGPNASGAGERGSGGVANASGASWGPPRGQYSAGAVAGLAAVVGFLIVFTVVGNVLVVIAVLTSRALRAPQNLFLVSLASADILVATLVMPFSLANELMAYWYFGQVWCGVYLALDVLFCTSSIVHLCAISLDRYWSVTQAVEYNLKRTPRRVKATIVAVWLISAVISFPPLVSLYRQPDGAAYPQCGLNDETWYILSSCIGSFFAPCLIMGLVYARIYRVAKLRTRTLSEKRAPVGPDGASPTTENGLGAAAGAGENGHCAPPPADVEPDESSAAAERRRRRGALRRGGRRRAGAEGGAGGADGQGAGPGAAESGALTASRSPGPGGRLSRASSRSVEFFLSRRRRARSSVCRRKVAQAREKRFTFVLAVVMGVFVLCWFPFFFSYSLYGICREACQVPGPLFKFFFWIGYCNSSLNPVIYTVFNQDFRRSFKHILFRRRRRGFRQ

A word on the inhibition: it is the drop in the measured response relative to a control, in per cent. In the case of `CC(=O)Nc1cccc(NC(=O)c2oc3ccccc3c2C)c1`, in experiment [1], the cell count was 343. The inhibition was -0.2% (inactive) in experiment [1], -9.3% (inactive) in experiment [3], -37.4% (inactive) in experiment [7] and -104% (inactive) in experiment [8]. The inhibition of aggregation in experiment [2] was 0.5% (inactive). Moreover, the nuclei count in experiment [2] is 98.8%; in experiment [3] it was 112%. In addition, in experiment [4], the fluorescence slope was -0.521 (inactive). In addition, the NADPH fluorescence slope in experiment [5] was 1.6e-05 (inactive). For the same compound, the slope in experiment [6] is 0.00572 (inactive).
For `CCn1c(SCC(=O)c2ccc(OC)cc2)nnc1C(C)NC(=O)c1ccc(OC)cc1` (centres undefined), the cell count in experiment [1] worked out at 449. The inhibition in experiment [1] was -1.8% (inactive); in experiment [3], -41.9% (inactive); in experiment [7] it was -3.91% (inactive); in experiment [8], 9.81% (inactive). For the same compound, the inhibition of aggregation in experiment [2] is 2.6% (inactive). Further, the results for the nuclei count in experiment [2] and in experiment [3] were 96.2% and 129%, respectively. Moreover, the fluorescence slope in experiment [4] is -0.409 (inactive). Also, the NADPH fluorescence slope in experiment [5] is 2.1e-05 (inactive). Moreover, the slope in experiment [6] is 0.00558 (inactive).
`CCC(C)(C(=O)NC1CCCCC1)N(CC1CCCO1)C(=O)c1ccccn1` (centres undefined): in experiment [1], the cell count was determined as 345. The inhibition is 3% (inactive) in experiment [1], -5.3% (inactive) in experiment [3], 15.2% (inactive) in experiment [7] and 26.8% (inactive) in experiment [8]. Moreover, the inhibition of aggregation in experiment [2] was 6.3% (inactive). Besides, the nuclei count in experiment [2] was determined as 90.8%; in experiment [3] it was 104%. The fluorescence slope in experiment [4] is -0.418 (inactive). Besides, the NADPH fluorescence slope in experiment [5] was -8.5e-05 (inactive). For the same compound, in experiment [6], the slope is 0.0062 (inactive).
Consider `N#Cc1c2n(c(=S)n(-c3ccccn3)c1=O)CCCCC2`, for which the cell count in experiment [1] was determined as 588. Also, the inhibition in experiment [1] is -26.4% (inactive); in experiment [3], -117% (inactive); in experiment [7], -7.7% (inactive); in experiment [8], 11% (inactive). In addition, the inhibition of aggregation in experiment [2] is -14.8% (inactive). Moreover, the nuclei count is 111% in experiment [2] and 144% in experiment [3]. In experiment [4], the fluorescence slope was -0.477 (inactive). Moreover, the NADPH fluorescence slope in experiment [5] is -4.9e-05 (inactive). For the same compound, in experiment [6], the slope was 0.00579 (inactive).
`COc1cc(CN2CCN(C(=O)CC(C)C)CC2)cc(OC)c1O`: the cell count in experiment [1] was 642. Also, the inhibition in experiment [1] was -11% (inactive); in experiment [3], -52.5% (inactive); in experiment [7], 5.89% (inactive); in experiment [8], 16% (inactive). In addition, the inhibition of aggregation in experiment [2] is -4.6% (inactive). Besides, the nuclei count in experiment [2] is 99.7%; in experiment [3], 90.3%. For the same compound, the fluorescence slope in experiment [4] was -0.583 (inactive). Further, the NADPH fluorescence slope in experiment [5] was -2.8e-05 (inactive). For the same compound, the slope in experiment [6] is 0.00548 (inactive).
Consider `COc1cc(-c2nnc(SCc3c(F)cccc3Cl)o2)cc(OC)c1OC`, for which the cell count in experiment [1] amounted to 803. In addition, the inhibition in experiment [1] was 4.4% (inactive); in experiment [3], 3.2% (inactive); in experiment [7], -11.9% (inactive); in experiment [8] it was 1.41% (inactive). For the same compound, the inhibition of aggregation in experiment [2] is 8.8% (inactive). Further, the values for the nuclei count in experiment [2] and in experiment [3] were 103% and 106%, respectively. For the same compound, the fluorescence slope in experiment [4] is -0.493 (inactive). The NADPH fluorescence slope in experiment [5] was -1.6e-06 (inactive). In addition, the slope in experiment [6] is 0.00634 (inactive).
As for `Cc1cc(C)cc(NC(=O)CSc2nnc(Cc3cccn3C)n2-c2ccc(F)cc2)c1`, the cell count in experiment [1] was found to be 479. Further, the inhibition in experiment [1] is 4% (inactive); in experiment [3] it was 39.4% (inactive); in experiment [7] it was 13.7% (inactive); in experiment [8], 25.8% (inactive). For the same compound, in experiment [2], the inhibition of aggregation is 36.9% (inactive). Also, the nuclei count in experiment [2] amounted to 12.9%; in experiment [3] it was 96.5%. Also, the fluorescence slope in experiment [4] is -0.519 (inactive). Also, in experiment [5], the NADPH fluorescence slope was -2e-05 (inactive). Besides, the slope in experiment [6] was 0.00611 (inactive).
With `Cc1cc(=O)n(C)c(=O)n1CCCCCN1CCCC1`, the cell count in experiment [1] amounted to 655. Also, the inhibition in experiment [1] was 2.2% (inactive); in experiment [3], -52% (inactive); in experiment [7], 19.1% (inactive); in experiment [8], 25.3% (inactive). In addition, the inhibition of aggregation in experiment [2] is -3.3% (inactive). Further, the values for the nuclei count in experiment [2] and in experiment [3] were 106% and 102%, respectively. In addition, the fluorescence slope in experiment [4] was -0.51 (inactive). The NADPH fluorescence slope in experiment [5] was -1.1e-05 (inactive). For the same compound, the slope in experiment [6] was 0.00473 (inactive).
Consider `Cc1ccc2c(Cl)cc(Cl)c(OCc3c(C)noc3C)c2n1`, for which the cell count in experiment [1] came to 731. Further, the inhibition is -1.2% (inactive) in experiment [1], -164% (inactive) in experiment [3], -17% (inactive) in experiment [7] and -0.677% (inactive) in experiment [8]. Further, in experiment [2], the inhibition of aggregation is -13.6% (inactive). Also, the figures for the nuclei count in experiment [2] and in experiment [3] were 97.3% and 142%, respectively. Besides, in experiment [4], the fluorescence slope is -0.604 (inactive). The NADPH fluorescence slope in experiment [5] was 2.6e-05 (inactive). In addition, the slope in experiment [6] was 0.00543 (inactive).
For `Cn1cccc1Cc1nnc(SCC(=O)N2CCOCC2)n1-c1ccc(F)cc1`, the cell count in experiment [1] was 585. The inhibition was 5.8% (inactive) in experiment [1], 55.7% (active) in experiment [3], 12.2% (inactive) in experiment [7] and 28.3% (inactive) in experiment [8]. In experiment [2], the inhibition of aggregation was 26.9% (inactive). The nuclei count in experiment [2] was found to be 89.6%; in experiment [3] it was 96.2%. In addition, in experiment [4], the fluorescence slope was -0.527 (inactive). Also, the NADPH fluorescence slope in experiment [5] was -3.5e-05 (inactive). For the same compound, in experiment [6], the slope is 0.00693 (inactive).
For `CC1CCCC(C)N1C(=O)CSc1nnc(-c2cccs2)o1` (centres undefined), in experiment [1], the cell count turned out to be 400. Besides, the inhibition was -14% (inactive) in experiment [1], -9.9% (inactive) in experiment [3], -27.4% (inactive) in experiment [7] and -68% (inactive) in experiment [8]. Further, in experiment [2], the inhibition of aggregation was -29.6% (inactive). The nuclei count in experiment [2] turned out to be 114%; in experiment [3], 101%. For the same compound, in experiment [4], the fluorescence slope was -0.382 (inactive). Further, in experiment [5], the NADPH fluorescence slope was -5.4e-05 (inactive). Moreover, in experiment [6], the slope is 0.0042 (inactive).
`COCCn1nnnc1C(c1ccccc1OC)N1CCc2ccccc2C1` (centres undefined): in experiment [1], the cell count stood at 511. Also, the inhibition in experiment [1] was -3.6% (inactive); in experiment [3], -89.6% (inactive); in experiment [7], 16.5% (inactive); in experiment [8] it was 32.8% (inactive). Besides, in experiment [2], the inhibition of aggregation is 37.6% (inactive). Moreover, the nuclei count in experiment [2] stood at 105%; in experiment [3], 96.1%. Moreover, in experiment [4], the fluorescence slope was -0.322 (inactive). For the same compound, the NADPH fluorescence slope in experiment [5] was -5e-05 (inactive). In experiment [6], the slope was 0.00407 (inactive).
As to `CCOc1ccc(N(CC(=O)NC2CCCCC2)S(=O)(=O)c2c(C)noc2C)cc1`, the cell count in experiment [1] worked out at 710. Moreover, the inhibition is -2.8% (inactive) in experiment [1], -52.9% (inactive) in experiment [3], -0.99% (inactive) in experiment [7] and 17.1% (inactive) in experiment [8]. For the same compound, the inhibition of aggregation in experiment [2] was 33.7% (inactive). Further, the nuclei count was found to be 117% in experiment [2] and 112% in experiment [3]. Moreover, in experiment [4], the fluorescence slope is -0.616 (inactive). The NADPH fluorescence slope in experiment [5] is -2.8e-05 (inactive). Besides, the slope in experiment [6] is 0.00737 (inactive).
With `CCCCC(O)(C(NC=O)C(=O)OC)C(F)(F)F` (centres undefined), the cell count in experiment [1] is 703. In addition, the inhibition is -10.7% (inactive) in experiment [1], -10.7% (inactive) in experiment [3], 22% (inactive) in experiment [7] and 16% (inactive) in experiment [8]. Further, the inhibition of aggregation in experiment [2] is 12.7% (inactive). Further, the nuclei count in experiment [2] came to 67.6%; in experiment [3], 113%. The fluorescence slope in experiment [4] is -0.489 (inactive). Besides, in experiment [5], the NADPH fluorescence slope was 9.5e-07 (inactive). Further, the slope in experiment [6] was 0.00464 (inactive).
